According to PubChem BioAssay (NCATS):
Records with an inconclusive call do not appear. Active and inactive are the calls of the source. Calls come from the whole dose curve; as a rule, active = well fitted curve in the direction sought with a large enough effect; inconclusive = small, poorly fitted or top-dose-only effect, or another doubt; inactive = no such curve, though single readings can be large; an effect the other way counts as inactive or inconclusive.

Experiments:
[1] = qHTS assay for measurement of the activity of small molecule inhibitors on Zika virus induced Caspase-3 activity in human iPSC derived neural progenitor cells (hNPCs) (AID 1224857); conditions: hNPCs ZIKV-induced caspase-3/7, Caspase-Glo luminescence, 6 h; series mostly up to 45.7 µM; note: nearly all actives have a fitted effect of over 65% in size
In short: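 hNPCs seeded 350 cells/well, cultured 16–20 h; compounds added 1 h before ZIKV (2 FFU/cell), 37 C 6 h. Caspase-Glo 3/7 luminescence after 30 min RT; % inhibition from induction scaled to uninfected (0%) and infected (100%) wells.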

[2] = qHTS assay for measurement of the activity of small molecule inhibitors on Zika virus induced Caspase-3 activity in human astrocytoma cells (AID 1224859); conditions: SNB-19 ZIKV-induced caspase-3/7, luminescence, 6 h; series mostly up to 45.7 µM
In short: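 Luminescence read-out (Caspase-Glo 3/7, 30 min RT) of caspase activity in SNB-19 cells infected 6 h with ZIKV, 2 FFU/cell, after 1 h compound pretreatment; % inhibition from induction normalised to uninfected (0%) and infected (100%) wells.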

[3] = NS1 protein of Zika virus - qHTS assay to identify small molecule inhibitors in human HEK 293 cells (AID 1347053); conditions: HEK293 ZIKV MR766 infection, NS1 TR-FRET, 24 h; series mostly up to 46.1 µM; note: nearly all actives have a fitted effect of over 55% in size; note: potency is the fitted concentration of half-maximal effect
In short: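 Readout was TR-FRET using paired anti-NS1 antibodies after 24 h infection of HEK 293 cells with ZIKV MR766 (MOI = 0.5). Compound preceded virus by 1 h; reduced signal reflects lower NS1 expression.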

[4] = qHTS of pediatric cancer cell lines to identify multiple opportunities for drug repurposing: Primary screen for DAOY cells (AID 1347090); conditions: DAOY medulloblastoma viability, CellTiter-Glo luminescence, 48 h; series mostly up to 46 µM; note: nearly all actives have a fitted effect of over 55% in size; note: potency is the fitted concentration of half-maximal effect
In short: (§1)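 Cell viability, CellTiter-Glo luminescence; 500-1,000 cells/well, 8- or 11-point titration, 48 h compound exposure at 37 degrees C, 5% CO2. Controls: DMSO neutral, bortezomib 2.3 µM final as positive.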

[5] = qHTS of pediatric cancer cell lines to identify multiple opportunities for drug repurposing: Primary screen for SJ-GBM2 cells (AID 1347091); conditions: SJ-GBM2 viability, CellTiter-Glo luminescence, 48 h; series mostly up to 46 µM; note: potency is the fitted concentration of half-maximal effect
In short: as §1

[6] = qHTS of pediatric cancer cell lines to identify multiple opportunities for drug repurposing: Primary screen for A673 cells (AID 1347092); conditions: A673 Ewing sarcoma viability, CellTiter-Glo ATP luminescence, 48 h; series mostly up to 46 µM; note: nearly all actives have a fitted effect of over 45% in size
In short: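 Cells are plated, rested 5 h, dosed by pintool, incubated 48 h, then lysed with CellTiter-Glo and read by luminescence. DMSO is the neutral control; bortezomib at 2.3 uM final is the positive control.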

[7] = qHTS of pediatric cancer cell lines to identify multiple opportunities for drug repurposing: Primary screen for SK-N-MC cells (AID 1347093); conditions: SK-N-MC viability, CellTiter-Glo luminescence, 48 h; series mostly up to 46 µM; note: potency is the fitted concentration of half-maximal effect
In short: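 Metabolically active cells were quantified by ATP-dependent luminescence (CellTiter-Glo, 15 min at room temperature) following 48 h treatment. Cells had been plated at 500-1,000 per well and settled for 5 h beforehand.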

[8] = qHTS of pediatric cancer cell lines to identify multiple opportunities for drug repurposing: Primary screen for BT-37 cells (AID 1347094); conditions: BT-37 viability, CellTiter-Glo luminescence, 48 h; series mostly up to 57.3 µM; note: potency is the fitted concentration of half-maximal effect
In short: (§2)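 Primary screen of approved and investigational compounds on cells in growth media at 37 degrees C, 5% CO2. MIPE set at 11-point and NPC set at 8-point dilutions; viability scored by ATP-based luminescence at 48 hours.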

[9] = qHTS of pediatric cancer cell lines to identify multiple opportunities for drug repurposing: Primary screen for NB-EBc1 cells (AID 1347095); conditions: NB-EBc1 neuroblastoma viability, CellTiter-Glo luminescence, 48 h; series mostly up to 46 µM; note: potency is the fitted concentration of half-maximal effect
In short: as §2

[10] = qHTS of pediatric cancer cell lines to identify multiple opportunities for drug repurposing: Primary screen for U-2 OS cells (AID 1347096); conditions: U-2 OS viability, CellTiter-Glo luminescence, 48 h; series mostly up to 46 µM; note: nearly all actives have a fitted effect of over 50% in size
In short: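 Cells (500-1,000/well) rested 5 h, then received compounds for 48 h; metabolically active cells were measured by CellTiter-Glo luminescence. Final concentrations spanned up to 46 µM (MIPE, 11-point) or 0.59 nM-46 µM (NPC, 8-point) in primary screens, 11-point in follow-ups.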

[11] = qHTS of pediatric cancer cell lines to identify multiple opportunities for drug repurposing: Primary screen for Saos-2 cells (AID 1347097); conditions: Saos-2 viability, CellTiter-Glo ATP luminescence, 48 h; series mostly up to 46 µM; note: nearly all actives have a fitted effect of over 40% in size; note: potency is the fitted concentration of half-maximal effect
In short: as §2

[12] = qHTS of pediatric cancer cell lines to identify multiple opportunities for drug repurposing: Primary screen for TC32 cells (AID 1347089); conditions: TC32 Ewing sarcoma viability, CellTiter-Glo luminescence, 48 h; series mostly up to 45.8 µM; note: nearly all actives have a fitted effect of over 60% in size; note: potency is the fitted concentration of half-maximal effect
In short: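 Measured quantity: luminescence from CellTiter-Glo, reflecting metabolically active TC32 cells following 48 h of compound. Curves came straight from multi-point titrations, with 8 or 11 points in primary and 11 in confirmatory screening.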

Measured: Potency

CCOC(=O)Oc1ccc(CCNC(=O)[C@H](CCSC)NC(C)=O)cc1OC(=O)OCC
inactive: [1] | [2] | [3] | [4] | [5] | [6] | [7] | [8] | [9] | [10] | [11]

CCOC(=O)N1CCC(n2c(=O)[nH]c3cc(Cl)ccc32)CC1
inactive: [1] | [2] | [3] | [12] | [5] | [11]

COc1cc2nc(Cl)nc(N)c2cc1OC
inactive: [1] | [2] | [3] | [12] | [4] | [5] | [8] | [9] | [10] | [11]

COc1ccc(-n2nc(CCC(=O)N(C)O)cc2-c2ccc(Cl)cc2)cc1
active: [12] 16.7 µM | [9] 21.1 µM
inactive: [1] | [2] | [3] | [10]

O=[N+]([O-])c1ccc(O)c2ncccc12
inactive: [1] | [2]
active: [3] 6.31 µM | [12] 13.3 µM | [4] 2.66 µM | [5] 2.66 µM | [8] 15.5 µM | [9] 2.37 µM | [11] 10.6 µM

O=C(CCC1CCN(Cc2ccccc2)CC1)c1ccc2c(c1)NCCCC2
inactive: [1] | [2] | [3] | [12] | [4] | [9] | [10] | [11]

CCN1CCN(c2cc(-c3ccc(F)cc3)c3c(n2)CCCCCC3)CC1
inactive: [1] | [2] | [3] | [12] | [4] | [6] | [7] | [9] | [10]

C[C@@H](O[C@H]1OCCN(Cc2n[nH]c(=O)[nH]2)[C@H]1c1ccc(F)cc1)c1cc(C(F)(F)F)cc(C(F)(F)F)c1
inactive: [1] | [2] | [3] | [12]
active: [5] 21.1 µM | [8] 21.9 µM | [11] 11.9 µM

COC(=O)C1=C(C)NC(C)=C(C(=O)OCCc2ccc(N3CCN(C(c4ccccc4)c4ccccc4)CC3)cc2)C1c1cccc([N+](=O)[O-])c1 (centres undefined)
inactive: [1] | [2] | [3] | [4] | [5] | [6] | [8] | [9] | [10] | [11]

CCCN(CCC)C(=O)C(CCC(=O)OCCCN1CCN(CCOC(=O)Cc2c(C)n(C(=O)c3ccc(Cl)cc3)c3ccc(OC)cc23)CC1)NC(=O)c1ccccc1 (centres undefined)
active: [5] 18.8 µM
inactive: [1] | [2] | [3] | [12] | [4] | [10]

O=C(c1cc(O)c(O)c(O)c1)c1ccc(O)c(O)c1O
inactive: [1] | [2] | [3] | [12] | [4] | [5] | [9]
active: [11] 26.6 µM

CCOC(=O)N1CCC(Nc2ccc(Cl)cc2N)CC1
active: [7] 10.6 µM | [9] 6.68 µM
inactive: [1] | [2] | [3] | [4] | [5] | [10]
